The text below walks through data of PubChem BioAssay (NCI).

Compounds without any hit were thinned out: in the full panel of roughly 83,000, 20% have a hit.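 Values shown are percent growth following 48 h exposure of cells in 96-well plates to a single concentration of compound; below 10 was considered active.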 Values without a mark were called inactive. Calls of active or inactive are those of the source.

The experiment relates to HL-60(TB) leukemia. Briefly: NCI-60 one-dose screen, 48 h (100 = growth as untreated, 0 = no growth, -100 = all killed). The note with it: 10 µM unless noted.
In the case of `CCOc1cccc2c(NC(C)CCCN(CC)CC)c(C)cnc12` (stereo not given), the growth was 105%.

For the compound `C=C1CC[C@@H]2[C@](C)(COC(C)=O)[C@H](OC(C)=O)CC[C@@]2(C)[C@@H]1CC(Nc1ccc(S(=O)(=O)Nc2nccs2)cc1)C1=CCOC1=O` (stereo not given in full), the growth was -20.9% (active).

As for `COc1cc(CNS(=O)(=O)c2ccc(C)cc2)ccc1OCc1cn(-c2ccc(F)cc2)nn1`, the growth is 114%.

In the case of `CC(=O)Oc1ccccc1C(=O)N=C1[Se]CCN1C(=O)c1ccccc1OC(C)=O`, the growth is -34.4% (active).

Regarding `N/C(=N\C(N)=N\c1nc2ccccc2s1)c1ccnc(Br)c1`, the growth is 2.51% (active).

In the case of `CCc1ccc(CNCC(O)c2ccccc2)cc1` (stereo not given), the growth was 95.7%.

Take `CS(=O)(=O)c1ccc(C(=O)N/N=C/c2ccccc2Cl)cc1`: the growth was 52.3%.

Take `C=CCOc1cccc(/C=C2\SC(=Nc3ccc(O)cc3)NC2=O)c1`: the growth is -16.8% (active).

As for `O=C(Oc1ccccc1[N+](=O)[O-])C1CCCN1C(=O)OCc1ccccc1` (stereo not given), the growth was 58.9%.

In the case of `CC1CN(C(C)C)C(=S)N(c2ccccc2)C1=O` (stereo not given), the growth was 113%.

`N#CCCCCCn1c2ccccc2c2c3c(c4c5ccccc5[nH]c4c21)C(=O)N(O)C3=O`: the growth is -46% (active).

In the case of `COc1ccc(C(=O)CSc2nc(-c3cc(OC)ccc3OC)cc(-c3ccc(OC)cc3)c2C#N)cc1`, the growth is 98.3%.

For `COc1cccc(/C=C2\Oc3cc(OCCCN4CCCC4)ccc3C2=O)c1OC`, the growth is 96.3%.

On to `COc1ccc(NC(=O)c2ccc(C(=O)Nc3ccc(OC)cc3OC)cc2)c(OC)c1`, for which the growth was 88.5%.

For the compound `O=C(Nc1ccc(F)cc1)c1cc([N+](=O)[O-])ccc1O`, the growth is 59.6%.

For the compound `CCOC(=O)c1ccc2n1CCCc1cnc(NC(C)=O)nc1-2`, the growth was 109%.

As for `CC(O)CNC(Cc1ccccc1)c1ccc2c(c1)OCO2` (stereo not given), the growth is 96.3%.

In the case of `O=C(Nc1ccc(F)cc1)ON=C1CCCCC1`, the growth was 86.8% [100 µM].

Regarding `O=C(/C=C/c1cc2ccccc2[nH]c1=O)c1ccc(O)cc1`, the growth was 16%.

In the case of `C/C(=C(/c1ccccc1)c1ccc(OCC(O)CNCCN2CCOCC2)cc1)c1ccccc1` (stereo not given), the growth was 29%.

In the case of `COC(=O)CC[C@@H]1O[C@@H](c2ccc(F)cc2)[C@@H](O)[C@H]1O`, the growth is 113%.

Take `CNCCCn1c2c(c3ccc(Cl)cc3c1=O)C(=O)c1cc(OC)cnc1-2`: the growth is -26.3% (active).

Regarding `CCCCOC(=O)c1cccc([N+](=O)[O-])c1`, the growth was 142%.

As for `CSc1ccccc1C#C/C=C\C#Cc1ccccc1N1CCCC1=O`, the growth is -33.4% (active).

Consider `CCOC(=O)c1sc(-c2ccc(OS(=O)(=O)C[C@]34CCC(CC3=O)C4(C)C)c(C=O)c2)nc1C`, for which the growth is -5% (active).

Turning to `O=C(Cn1c[n+](CC(=O)c2ccc(-c3ccccc3)cc2)c2ccccc21)Nc1cccc2cccnc12`, the growth was -37.2% (active).

With `COc1ccc(C2CC(c3ccc(OC)cc3OC)=NN2c2ccc(S(N)(=O)=O)cc2)cc1` (stereo not given), the growth was 61.2%.

For the compound `CCOC(=O)C1=C(C)NC(SCc2nnc(-c3ccc(Cl)cc3)o2)=NC1c1ccc(Cl)cc1` (stereo not given), the growth is 21.4%.

Turning to `COc1cc(NC(=O)Nc2cnc(Nc3ccc(N4CCOCC4)cc3)nc2Oc2ccc(F)cc2)cc(OC)c1`, the growth is 65.4%.

For `O=C(CNC(=O)c1cccc2ccccc12)Nc1ccccc1Oc1cccc(O)c1`, the growth was -24.1% [5 µM] (active).

With `COc1ccc(Cn2cc(C(=O)N=Nc3c(O)[nH]c4c(C)cccc34)nn2)cc1`, the growth was 78.9%.

On to `c1csc(-c2ccc(CNc3c4ccccc4nc4ccccc34)cc2)c1`, for which the growth is -56.7% (active).

For `Cn1cc(-c2csc(-c3cn(C)c4ncccc34)n2)c2ccccc21`, the growth was -3.85% (active).

As to `CN1CCN(CCCNC(=O)c2c3c(n4ccccc24)C(=O)c2ncccc2C3=O)CC1`, the growth is -25.4% (active).

On to `Cc1c(/C=C/[N+](=O)[O-])ccc2c1[nH]c1ccccc12`, for which the growth was 67.3%.

Regarding `CNCc1cccc2c1OCCOCCOCCC(C)S(=O)(=O)c1ccc(cc1)-c1cnc(N)c(n1)C(=O)N2` (stereo not given), the growth was -34.8% (active).

On to `O=C(CNc1nc(-c2ccc(Cl)cc2)cs1)Nc1ccc(-c2nc3ccccc3s2)cc1`, for which the growth is 99.3%.

Regarding `Cc1ccc(S(=O)(=O)Nn2c3c(cc(-c4nc5ccccc5s4)c2=O)CCCCCC3)cc1`, the growth was 102%.

On to `C[C@]12CCc3nc(Nc4ccccc4)sc3C1=CC[C@@H]1[C@@H]2CC[C@]2(C)/C(=N/NC(N)=S)CC[C@@H]12`, for which the growth was 49%.

As to `CCCC(O)Cn1ncc(C(=O)OCC)c1NC(=O)NCc1cccc(F)c1` (stereo not given), the growth was 59.2%.
